Data on 5 compounds can be found in PMC5540273 (PLoS ONE, 2017).

Test systems include CDK2; CDK3; CDK4-cyclinD1; CDK4-cyclinD3; CDK4; CDK5; CDK7; CDK8; CDK9; CDKL1; CDKL2; CDKL3; CDKL5; CHEK1; CHEK2; CIT; CLK1; CLK2; CLK3; CLK4.
What all share (conditions): concentration: 1 μM, replicates: in singlicate; n = 1
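Further: KINOMEscan kinase panel screen.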

Regarding `COc1ccc(NC(=O)c2ccc(-c3cc(-c4nnc(C)o4)ccc3C)cc2)cc1` [GW595885], the “%Inh” value in the test on CDK2 amounted to 0%; in the test on CDK3 it was 22%; with CDK4-cyclinD1 it was 14%; in the test on CDK4-cyclinD3 it was 0%; in the test with CDK4 it was 0%; with CDK5 it was 0%. Also, the “%Inh” value is listed as 0% in the test with CDK7; 9% with CDK8; 0% in the test on CDK9; 0% in the test on CDKL1; 13% in the test on CDKL2; 0% in the test on CDKL3. Moreover, the “%Inh” value with CDKL5 is listed as 0%; in the test on CHEK1, 0%; with CHEK2, 0%; in the test with CIT, 22%; in the test on CLK1, 17%; with CLK2, 0%. The “%Inh” value in the test on CLK3 stood at 94.8%; in the test on CLK4 it was 20%.
Regarding `CC(C)(C)c1ccc(-n2cnc3c(N)ncnc32)cc1` [SKF-97263], the “%Inh” value with CDK2 came to 0%; in the test on CDK3, 3%; with CDK4-cyclinD1 it was 0%; with CDK4-cyclinD3, 0%; in the test with CDK4, 0%; with CDK5, 0%. Also, the “%Inh” value in the test on CDK7, with CDK8, with CDK9, with CDKL1, with CDKL2 and in the test on CDKL3 was 0% in each case. In addition, the “%Inh” value in the test on CDKL5 is listed as 0%; in the test on CHEK1 it was 34%; in the test with CHEK2, 0%; in the test on CIT, 31%; in the test with CLK1 it was 36%; in the test with CLK2 it was 20%. In addition, the “%Inh” value amounted to 19% with CLK3 and 50% with CLK4.
Turning to `CNc1nccc(-c2c(-c3ccc(F)cc3)ncn2C2CCN(C)CC2)n1` [SB-222903], the “%Inh” value in the test with CDK2, in the test with CDK3, in the test on CDK4-cyclinD1, in the test with CDK4-cyclinD3, in the test on CDK4 and in the test on CDK5 was 0% throughout. Moreover, the “%Inh” value was found to be 0% in the test with CDK7; 46% in the test on CDK8; 1% with CDK9; 13% in the test with CDKL1; 0% with CDKL2; 0% with CDKL3. For the same compound, the “%Inh” value in the test on CDKL5 is listed as 0%; in the test on CHEK1 it was 0%; in the test with CHEK2, 6%; in the test on CIT, 53%; with CLK1, 0%; in the test with CLK2 it was 3%. Besides, the “%Inh” value is 12% in the test with CLK3 and 0% with CLK4.
`Cc1ccc(C)c(NC(=O)NCCNc2ccnc(Nc3ccc(F)cc3)n2)c1` [GSK1379878]: the “%Inh” value in the test with CDK2 was determined as 0%; in the test with CDK3, 0%; in the test on CDK4-cyclinD1, 0%; with CDK4-cyclinD3 it was 0%; in the test with CDK4 it was 43%; in the test on CDK5, 0%. Further, the “%Inh” value in the test on CDK7 is given as 0%; in the test on CDK8 it was 29%; with CDK9 it was 0%; in the test on CDKL1, 0%; with CDKL2 it was 0%; in the test with CDKL3, 0%. The “%Inh” value was 0% with CDKL5; 5% with CHEK1; 0% in the test with CHEK2; 8% in the test on CIT; 23% with CLK1; 0% in the test on CLK2. The “%Inh” value in the test with CLK3 and in the test on CLK4 was 0% throughout.
For `CN1CCC(n2cnc(-c3ccc(F)cc3)c2-c2ccnc(NC3CCNCC3)n2)CC1` [SB-229482], the “%Inh” value in the test with CDK2 turned out to be 0%; in the test on CDK3 it was 0%; in the test on CDK4-cyclinD1, 33%; in the test with CDK4-cyclinD3, 11%; in the test with CDK4, 44%; with CDK5 it was 4%. In addition, the “%Inh” value was found to be 30% with CDK7; 11% in the test with CDK8; 0% in the test with CDK9; 0% in the test with CDKL1; 22% in the test with CDKL2; 3% in the test with CDKL3. Further, the “%Inh” value is reported as 0% in the test with CDKL5; 0% in the test with CHEK1; 39% with CHEK2; 2% in the test with CIT; 0% with CLK1; 0% with CLK2. In addition, the “%Inh” value was 4% in the test with CLK3 and 9% in the test on CLK4.
